# NPSR antagonist – neuropeptide S receptor (human) antagonism, cAMP. 220,000 tested, 1% active. Potency, µM (highest dose often 38.3 µM), inactives show at the highest dose activity change, negative = inhibition, usual class: inhibitors. CHO-NPSR cells, cAMP TR-FRET, antagonist mode. Q6W5P4; active = well fitted curve in the direction sought with a large enough effect; inconclusive = small, poorly fitted or top-dose-only effect, or another doubt; inactive = no such curve, though single readings can be large; an effect the other way counts as inactive or inconclusive; also: potency is read from the fitted curve at half-maximal effect; nearly all actives have a fitted effect of over 50% in size
# ALDH1A1 inh – blocks purified human ALDH1A1 activity | AID 1030 | Purified ALDH1A1, NADH fluorescence, propionaldehyde substrate | 220,000 tested, 7.3% active | Potency, µM (doses to about 75.3 µM), inactives show at the highest dose activity, negative = inhibition, usual class: inhibitors;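 also: potency is read from the fitted curve at half-maximal effect; plate controls were no enzyme wells and a reference inhibitor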
# IMPase inh – membrane-permeable compound that blocks inositol monophosphatase; CHO-M1 cells, IP1 accumulation, HTRF TR-FRET ratio; inhibition (IP1 accumulation), % at 46.1 µM; 120,000 tested, under 10 active; AID 901; active = well fitted curve in the direction sought with a large enough effect in the signal ratio, not every such curve was filed as active; inconclusive = small, poorly fitted or top-dose-only effect, or a change in a side signal; inactive = no such curve, though single readings can be large or run the other way; the % refers to the signal ratio;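 also: cells stimulated with carbachol in lithium chloride buffer; plate controls were DMSO basal wells for no effect and reference inhibitor wells for full effect; higher means more IMPase inhibition seen as more IP1 and lower FRET ratio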
# Target sequence (P97697 whole entry, looked up): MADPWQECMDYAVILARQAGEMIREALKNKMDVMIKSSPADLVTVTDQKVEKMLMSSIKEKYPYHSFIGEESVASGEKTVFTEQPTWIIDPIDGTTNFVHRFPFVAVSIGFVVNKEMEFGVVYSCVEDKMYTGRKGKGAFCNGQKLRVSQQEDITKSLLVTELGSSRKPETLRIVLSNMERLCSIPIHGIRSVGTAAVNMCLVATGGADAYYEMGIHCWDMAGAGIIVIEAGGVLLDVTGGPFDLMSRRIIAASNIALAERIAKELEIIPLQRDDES
#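 Carbachol-driven Gq signalling in CHO-M1 cells (2000/well) generates IP1. Compounds that block IMPase raise IP1 and so reduce the FRET signal from Eu-anti-IP1 and d2-IP1 after a 10 min room-temperature lysis.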
# IMPase Li cell – cell-permeable IMPase inhibitors with lithium potentiation. AID 1457. Potency, µM (titrated, usually from 59.4 µM), without a hit: at the highest dose activity, negative = IMPase inhibition, actives largely listed as inhibitors. 210,000 tested, 0.35% active. CHO-M1 cells, IP1 TR-FRET (IP-One), carbachol + lithium; active = well fitted curve in the direction sought with a large enough effect; inconclusive = small, poorly fitted or top-dose-only effect, or another doubt; inactive = no such curve, though single readings can be large; an effect the other way counts as inactive or inconclusive;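 also: IP1 builds up when IMPase is blocked and the TR-FRET signal falls; potency is read from the fitted curve at half-maximal effect; plate controls were basal vehicle for no effect and high inhibitor control for full effect; nearly all actives have a fitted effect of over 50% in size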
#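 IP1 accumulation measured by competitive TR-FRET in lysed CHO-M1 cells after 30 min compound exposure at 37C, with a small lithium addition to potentiate weak responses. Hill-equation AC50 from ratio and donor-channel data.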
# PNC inhibitor – blocks assembly of the perinucleolar compartment; PC3M PTB-GFP, PNC prevalence imaging, 16 h; hits give low values; activity change (PNC), negative = inhibition, % at 10 µM; 140,000 tested, 3.1% active;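 active = readout at or below -70, meaning at least 70% loss of cells showing the perinucleolar compartment, a nuclear body marking cancer cells; inconclusive = readout between -30 and a set limit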;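 also: plate controls were DMSO wells for no effect and camptothecin positive control wells for full effect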
#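 Compounds are pinned in duplicate onto adhered PC3M cells stably expressing GFP-tagged PTB and incubated 16 h at 37 C. Cells are then fixed, nuclei stained with Hoechst, and PNC-positive cells counted.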
# HPGD block – HPGD (human) dehydrogenase inhibition. purified HPGD, NADH fluorescence kinetic, PGE2 substrate. Potency, µM, for the others: top-dose activity change, negative = inhibition, usual class: inhibitors. 150,000 tested, 4.3% active. AID 894; also: potency is read from the fitted curve at half-maximal effect
# Target sequence (P15428 whole entry, looked up): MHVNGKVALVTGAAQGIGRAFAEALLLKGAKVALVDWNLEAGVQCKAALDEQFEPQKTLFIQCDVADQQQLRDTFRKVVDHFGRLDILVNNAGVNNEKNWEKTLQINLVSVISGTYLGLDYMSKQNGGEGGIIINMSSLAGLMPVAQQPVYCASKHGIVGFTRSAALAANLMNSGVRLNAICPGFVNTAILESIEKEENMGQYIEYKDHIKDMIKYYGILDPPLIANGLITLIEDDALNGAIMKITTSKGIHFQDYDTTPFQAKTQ
#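 20 nM HPGD preincubated 15 min at room temperature with compound in 50 mM Tris-HCl pH 8, 0.01% Tween 20. Started with 1 mM NAD+ and 30 uM prostaglandin E2; NADH fluorescence (360/450 nm) read 5 times over 30-s intervals, last minus first.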
# Active calls of the source: *; ? = inconclusive; . = no result given; ! = not confirmed by another sample; [ ] = dose if it differs, or a comment. A selection: hits, their analogues and other compounds. The true share with any hit is near 11%. Unless noted, calls follow the shape of the dose curve; as a rule, active = well fitted inhibition curve with a large enough effect (not every such curve was filed as active); inconclusive = small, poorly fitted or top-dose-only effect, or another doubt; inactive = no such curve, though single readings can be large or run the other way. Unless noted, % is scaled to controls: 0 for no effect and ±100 for the full control effect.
SMILES,NPSR antagonist,ALDH1A1 inh,IMPase inh,IMPase Li cell,PNC inhibitor,HPGD block
CCn1cc(Cl)c(C(=O)NNC(=O)CCn2nc(C)c([N+](=O)[O-])c2C)n1,18%,-3%,.,3%,-28,-7%
O=C(Cn1cnnn1)Nc1ccccc1Cc1ccccc1,-10%[46.1 µM],1%,1,2%[38.3 µM],-100*,-2%
CCOC(=O)c1ccc(NC=C2C(=O)OC3(CCCCC3)OC2=O)cc1,-4%[46.1 µM],?,9,7%[38.3 µM],15,-14%
COc1cc2c(cc1OC)[C@H](c1ccccc1)CN(C)CC2,.,.,4,.,.,.
COc1ccc(-c2cc(C(=O)N3CCCc4ccccc43)no2)cc1,?,4µM*,0,16%[38.3 µM],-13,-24%
S=C(NCc1cccnc1)NCc1cccnc1,17%,17%,.,-3%,.,.
O=C(NCc1ccccc1)c1ccc(S(=O)(=O)N2CCCC2)cc1,-12%[46.1 µM],?,0,13%[38.3 µM],?,3%
Cc1ccc(C(=O)N2CC(C)OC(C)C2)c(Cl)c1 (configuration not stated),-5%[46.1 µM],?,0,-6%[38.3 µM],5,16µM*
CCC1CCCCN1S(=O)(=O)c1ccc(NC(=O)CSc2ncccc2C(=O)O)cc1 (configuration not stated),-6%[46.1 µM],?,-2,-8%[38.3 µM],-2,14µM*
COc1ccc(NC(=O)CC(C)(C)C)c([N+](=O)[O-])c1,-11%[46.1 µM],0%,9[1.84 µM],9%[38.3 µM],-20,-10%
Cc1ccc(C(=O)Nc2cccc(-c3nc4ncccc4o3)c2)cc1,3%,.,.,.,.,.
CC(=O)N1CCN(c2ccc(NCc3ccc(C)s3)cc2)CC1,-8%[46.1 µM],25µM*,19,13%[38.3 µM],?,-15%
Cc1ccc(C2CN=NC23CCc2ccccc2C3=O)cc1 (configuration not stated),-8%[46.1 µM],?,-6,44%[38.3 µM],16,32µM*
CC(=O)Nc1ccc(-c2cc(-c3ccccc3)nc(-c3ccccc3)n2)cc1,?,?,.,8.9µM*,-5,?
CC(Oc1ccc(-c2ccccc2)c(F)c1)c1ccn(S(=O)(=O)c2ccc(F)cc2)n1 (configuration not stated),0%[46.1 µM],1%,6,9%,-100*,-13%
CC(Sc1nc(-c2ccccc2)cc(C(F)(F)F)n1)C(=O)Nc1sc2c(c1C#N)CCC2 (configuration not stated),-23%[46.1 µM],5%,9,-17%[38.3 µM],-20,-22%
COc1ccc(S(=O)(=O)Nc2cc(C(=O)NC3CCCCCC3)ccc2N2CCOCC2)cc1,-29%[46.1 µM],3.5µM*,10,2%[38.3 µM],55,-11%
COC(=O)c1ccc(NC(=S)NC(=O)c2cc(-c3ccccc3)nc3ccccc23)cc1,-15%[46.1 µM],11µM*,7,11%[38.3 µM],-14,-8%
CN(c1ccccc1)c1ccc(/C=C(\C#N)c2nnc3n2CCCCC3)cc1[N+](=O)[O-],-12%[46.1 µM],?,-1,.,-91*,.
CCn1c(=S)ccc2ccc(OC)cc21,?,12%,?,?,23,-5%
C=CCn1c(SCC(=O)NCc2ccco2)nnc1-c1ccc2ccccc2n1,-27%[46.1 µM],?,19,17%[38.3 µM],15,16µM*
CCOC(=O)CSc1nc2c(sc3ccc([N+](=O)[O-])cc32)c(=O)n1Cc1ccco1,-11%,?,.,20%,-87*,-16%
O=c1[nH]nc(SCc2ccccc2Cl)n1-c1ccc2c(c1)OCCO2,21%,.,.,.,.,.
COc1ccccc1CCNC(=O)c1ccc(C)o1,6%[46.1 µM],-2%,0,-4%[38.3 µM],30,8.9µM*
CC(=O)Nc1c(O)nc(SCC(=O)N2CCN(c3ccc(F)cc3)CC2)[nH]c1=O,-1%[46.1 µM],?,19,-4%[38.3 µM],0,3%
SMILES,NPSR antagonist,ALDH1A1 inh,IMPase inh,IMPase Li cell,PNC inhibitor,HPGD block
CN(C)S(=O)(=O)c1ccc(NC(=O)CN2CCOCC2)cc1,3%,.,.,.,.,.
O=C(CSc1ccc2c(c1)OCCO2)NCc1ccco1,?,14µM*,-5,12%[38.3 µM],-10,25µM*
COc1ccc(-c2nnc(SCC(=O)Nc3sc4c(c3C#N)CCCC4)n2-c2ccccc2)cc1,-3%[46.1 µM],?,-13,14%,-86*,-11%
COC(=O)c1sccc1NC(=O)c1cnc2cc(C)nn2c1C,6%,4%,.,-23%,.,.
COc1ccc(C)cc1NS(=O)(=O)c1cn(C)nc1C,3%,?,.,3%,.,.
COc1ccc(N2C(=O)C(Cl)=C(Nc3ccccc3OC)C2=O)cc1,-4%,-2%,.,8%,?,-26%
O=C(COc1ccccc1O)N1CCN(C(=O)c2ccco2)CC1,-6%[46.1 µM],2%,1,14%[38.3 µM],14,-3%
Clc1ccccc1Nc1ncnc2c1nnn2Cc1ccccc1,-22%[46.1 µM],?,5,10%[38.3 µM],?,22µM*
CCOC(=O)c1ccccc1NC(=S)N1CC(C)CC(C)C1 (configuration not stated),-15%,25µM*,-5,11%,?,-5%
CCC(=O)Nc1nnc(-c2ccc(Cl)s2)o1,18%,-1%,.,-1%,.,.
O=S(=O)(c1ccc(Br)s1)N1CCc2ccccc2C1,-15%,-26%,13,20%,-119*,-29%
NS(=O)(=O)c1ccc(CCNC(=O)C(=O)c2c[nH]c3ccccc23)cc1,-3%,11%,.,1%,-5,-6%
c1ccc(Cc2nnc(Sc3ccccc3)c3ccccc23)cc1,?,-8%,-21,?,-18,-12%
CCOc1ccc(C(=O)c2ccc(O)c(O)c2O)cc1,.,9.5µM*,.,-2%,.,?
O=C(Nc1cccnc1)c1ccc(CSc2ccccc2)cc1,-59%,4%,.,-2%,.,.
C#CCOCCOCCOCCNc1nc(N2CCN(C(=O)[C@H]([C@@H](C)CC)n3cc([C@@H](N)CC(C)C)nn3)CC2)nc(N2CCN(C(=O)[C@H](Cc3ccc(O)cc3)n3cc([C@@H](N)CC(C)C)nn3)CC2)n1,-28%,0%,.,-7%,.,.
O=C(C/C=N/OCc1ccc(Cl)cc1Cl)c1ccccc1,-17%[46.1 µM],-16%,7,-22%[38.3 µM],?,-29%
CCc1nnc(NC(=O)CSc2nc(C3CCCCC3)nc3ccccc23)s1,11%[46.1 µM],-4%,?,7.9µM*,-9,2%
CCn1c(C)c(C(C)=O)c(N2CCN(c3ccc(OC)cc3)CC2)nc1=S,-20%,25µM*,.,9%,.,.

# Bioassay records (PubChem)
